Source: PubChem BioAssay
Compounds with a hit are over-represented: about 4.2% of the library has one in this group of screens.
SMARCA2 activ = SMARCA2 function activation, primary screen. MG213 cells, MMTV-luciferase reporter, dexamethasone, overnight. activation, % at 9.1 µM. 370,000 compounds, 1% hits. AID 652017; in the data active = activation above about 7.8%
hcDAF-12 act = activates DAF-12 receptor from parasite H. contortus; HEK293 hcDAF-12 lit1-tk-luc reporter, luminescence; 0% DMSO, 100% Δ7-dafachronic acid; activation, % at 6.8 µM; 370,000 compounds, 1.4% hits; AID 652067;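 active = activation above the mean of all tested compounds plus 3 SD, cut at about 5.5% in these data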
ssDAF-12 act = S. stercoralis DAF-12 activation, primary screen; activation, % at 6.8 µM; 370,000 compounds, 1% hits; HEK293 ssDAF-12/GRIP1 lit1-tk-luc reporter, luminescence; % of 3 µM dafachronic acid response; AID 652126;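 active = activation above the mean over all tested compounds plus 3 SD, cut at about 0.9% in these data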
hgDAF-12 ag = hgDAF-12 agonism, primary luciferase screen; HEK293 GAL4-hgDAF12 UAS-luciferase reporter, agonist luminescence; normalized to butyrate control; 370,000 compounds, 1.8% hits; activation, % at 6.8 µM;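 active = activation above a cutoff set at the mean of all screened compounds plus 3 SD, cut at about 10% in these data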
DAX1 inh = inhibitors of DAX1 repression of SF-1 activated StAR promoter | inhibition, % at 6.8 µM | HEK293T StAR-luciferase reporter, SF-1/DAX-1 repression relief | AID 652010 | 370,000 compounds, 1.1% hits;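 active = inhibition above the mean over all tested compounds plus 3 SD, cut at about 3.6% in these data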;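 also: higher inhibition means more luminescence from relief of DAX-1 repression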
DAX1 inh confirm = confirmation of human DAX1 (NR0B1) inhibitors | shares compounds with DAX1 inh | 2,400 compounds, 87% hits | inhibition, % at 6.8 µM | AID 652134 | HEK293T StAR-promoter luciferase reporter, SF-1/DAX-1 repression;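 active = inhibition above the average of every tested compound plus 3 SD, cut at about 3.8% in these data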;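 also: active compounds raise luminescence by relieving repression of the StAR reporter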
Target sequence (P51843 whole entry, looked up): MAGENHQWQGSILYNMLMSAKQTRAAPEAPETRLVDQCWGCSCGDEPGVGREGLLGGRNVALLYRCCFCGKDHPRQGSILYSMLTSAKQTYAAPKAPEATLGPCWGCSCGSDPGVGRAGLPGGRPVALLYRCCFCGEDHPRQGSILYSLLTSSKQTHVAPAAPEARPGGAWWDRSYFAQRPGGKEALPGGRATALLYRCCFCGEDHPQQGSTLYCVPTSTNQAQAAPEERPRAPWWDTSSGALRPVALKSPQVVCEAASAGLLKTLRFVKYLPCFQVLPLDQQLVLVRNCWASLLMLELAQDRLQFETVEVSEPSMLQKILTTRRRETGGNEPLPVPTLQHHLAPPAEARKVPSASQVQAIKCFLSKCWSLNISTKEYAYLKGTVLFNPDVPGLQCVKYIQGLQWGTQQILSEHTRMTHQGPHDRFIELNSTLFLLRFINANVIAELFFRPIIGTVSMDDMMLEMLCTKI
SF1 mutant ctr = counter-screen for DAX1 inhibitors: nonselective inhibitors with SF-1 AF2 mutant | 2,400 compounds, 78% hits | shares compounds with DAX1 inh | inhibition, % at 6.8 µM | HEK293 StAR-luciferase, luminescence;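 active = inhibition above the mean of all tested compounds plus 3 SD, cut at about 3% in these data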
SMARCA2 act conf = confirmation of SMARCA2 (BRM) function activators; MG213 cells, MMTV-luciferase with dexamethasone, luminescence, overnight; MG213 cells expressing E1A, Rb sequestered; DMSO wells 0%, reference activator 100%; 3,500 compounds, 30% hits; activation, % at 9.1 µM; shares compounds with SMARCA2 activ;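 active = activation above its plate's cutoff, the mean activation of tested wells plus 3 SD, cut at about 7.9% in these data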
VP16 Luc act = activates GAL4-VP16 luciferase, flagging SMARCA2 activator hits | shares compounds with SMARCA2 activ | 3,500 compounds, 41% hits | activation, % at 9.1 µM | AID 686939 | HEK293 GAL4-VP16 pG5luc reporter, luciferase luminescence; scaled: DMSO wells 0%, SAHA wells 100%;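 active = activation above the solvent-only control well mean plus 3 SD, averaged across control plates, cut at about 5.2% in these data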
LXRb hcDAF ctr = counter-screen for hcDAF-12 agonists: agonists of human LXR-beta; HEK293 Gal4-LXR tk-luc reporter, luminescence, 24 h; normalized: DMSO 0%, positive control 100%; 3,400 tested, under 10 active; activation, % at 6.8 µM; AID 743027; shares compounds with hcDAF-12 act;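 active = mean percent activation of the reporter above a cutoff set as the average over tested compounds plus their standard deviation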
hcDAF12 conf = confirmation of H. contortus DAF-12 agonists; 3,400 compounds, 61% hits; HEK293 hcDAF-12 lit1-tk-luc reporter, luminescence; % of Δ7-dafachronic acid response; activation, % at 6.8 µM; shares compounds with hcDAF-12 act;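 active = mean activation across triplicate tests above the threshold derived from the earlier primary screen, cut at about 5.5% in these data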
hgDAF12 conf = hgDAF-12 agonism, confirmation assay | shares compounds with hgDAF-12 ag | HEK293 GAL4-hgDAF12 luciferase reporter, agonist mode; percent of butyrate response | activation, % at 6.8 µM | 3,300 compounds, 80% hits;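 active = mean activation over triplicate wells above the hit cutoff derived from the earlier primary screen, cut at about 11% in these data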
LXRb DAF12 ctr = counter-screen for DAF-12 agonists: agonists of human LXR-beta. shares compounds with hgDAF-12 ag. AID 743051. 3,300 tested, under 10 active. activation, % at 6.8 µM. HEK293 Gal4-LXR luciferase reporter, 24 h;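 active = mean activation of the triplicate above a set limit carried over from the primary screen, none filed active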
Numbers stand for hits; . = inactive; / = not tested or not shown.

SMILES	SMARCA2 activ	hcDAF-12 act	ssDAF-12 act	hgDAF-12 ag	DAX1 inh	DAX1 inh confirm	SF1 mutant ctr	LXRb hcDAF ctr	hcDAF12 conf	hgDAF12 conf	LXRb DAF12 ctr	others
COc1ccc(CC(=O)Nc2ccc(/C(C)=N/NC(=O)c3ccc(OC)cc3OC)cc2)cc1	.	.	.	.	.	/	/	/	/	/	/
Cc1cccc2c1CCC1CN(Cc3ccccc3)S(=O)(=O)N21 (stereo unspecified)	/	.	.	.	/	/	/	/	/	/	/
COc1cccc(OCc2cc(C(=O)N3CCN(C(C)=O)CC3)no2)c1	.	.	.	.	.	/	/	/	/	/	/
O=C(OCC(=O)N1CCc2ccccc21)c1ccccc1[N+](=O)[O-]	.	7.5	2.6	18	7.1	17	9.6	.	8.4	17	.
O=C(NCCc1c[nH]c2ccccc12)[C@H](Cc1c[nH]c2ccccc12)NC1(C(=O)NC2CCCCC2)CCCCCCC1	/	.	.	.	/	/	/	/	/	/	/
CCc1ccc(-c2cc(N)n(-c3ccccc3)n2)cc1	.	.	.	17.2	7.3	12.1	7.2	/	/	18.3	.
COc1ccc(CN=C2NN=C(c3ccc(Cl)cc3)CS2)cc1	.	.	.	.	.	/	/	/	/	/	/
CC(=O)c1cccc(NC(=O)c2cnn3ccccc23)c1	.	5.8	.	13.7	5.6	6.5	5.2	/	/	11.7	.
Cc1ccc(OCc2nc(-c3ccccn3)no2)cc1	.	8.9	0.9	18	5.1	16	7.2	.	.	15	.
Cc1ccc(NC(=O)C(=O)Nc2ccc(C)cn2)nc1	.	.	.	.	.	/	/	/	/	/	/
O=C(Cc1ccc(F)cc1)Nc1cc(S(=O)(=O)N2CCOCC2)ccc1N1CCCCC1	.	.	.	.	.	/	/	/	/	/	/
Cc1cc(-c2nc3cc(F)ccc3s2)ccc1N	.	18	3.7	20	7.0	8.4	4.5	.	17	24	.
Cc1ccccc1NC(=O)OCCN1CCCC12CCC(c1ccccc1)CC2 (stereo unspecified)	/	.	.	.	/	/	/	/	/	/	/
Cc1ccc(/C=C/c2nc3ccccc3c(=O)[nH]2)cc1	8.7	8.7	1.5	16.3	5.8	13.5	4.2	.	9.4	17.9	.	SMARCA2 act conf=9.6;VP16 Luc act=5.8
C/C(C=NNC(=O)c1cc(-c2ccc(Cl)cc2)n[nH]1)=C\c1ccccc1	.	.	.	.	.	/	/	/	/	/	/
COc1ccccc1C(=O)CSc1nccn1C	.	.	.	.	.	/	/	/	/	/	/
Cc1c(C(=O)Nc2ccccc2)csc1-c1ccccc1	.	8.1	1.7	20	6.0	16	5.6	.	6.5	25	.
CC(=O)Oc1ccc2c(=O)c(Oc3ccccc3[N+](=O)[O-])coc2c1	.	.	.	.	.	/	/	/	/	/	/
Cc1csc(NC(=O)COc2ccc3c(c2)CCC3)n1	.	.	.	14	4.7	9.6	8.5	/	/	17	.
CCN1CCN(c2nc3c(C)cccn3c(=O)c2/C=C(\C#N)S(=O)(=O)c2ccccc2)CC1	.	.	.	.	.	/	/	/	/	/	/
CC1=CC(O)(c2ccccn2)P(=O)(c2ccccc2)C=C1C (stereo unspecified)	.	.	.	.	.	/	/	/	/	/	/
Cc1ccnc(NC(=O)COc2ccccc2[N+](=O)[O-])c1	.	7.4	1.1	14.3	4.9	12.5	5.2	.	.	11.5	.
NC(=O)C1CCN(c2ncc(Br)cn2)CC1	/	.	.	.	/	/	/	/	/	/	/
Cc1ccc(NC(=S)N2CCC(c3ccccc3)C2)c(Cl)c1 (stereo unspecified)	8.8	.	1.1	18.8	5.1	10.9	4.8	/	/	12.7	.	SMARCA2 act conf=.;VP16 Luc act=9.3
O=C(CN1CCN(c2nc(-c3ccccc3)cs2)CC1)Nc1ccc(Cl)c(Cl)c1	.	.	.	.	.	/	/	/	/	/	/
SMILES	SMARCA2 activ	hcDAF-12 act	ssDAF-12 act	hgDAF-12 ag	DAX1 inh	DAX1 inh confirm	SF1 mutant ctr	LXRb hcDAF ctr	hcDAF12 conf	hgDAF12 conf	LXRb DAF12 ctr	others
CCOC(=O)c1c(C)[nH]c(N=Nc2cccc(OC)c2)c1C	.	5.9	.	15.5	4.9	16.2	8.0	/	/	20.7	.
CN(CCO)c1ccc2c(c1)Oc1ccccc1CN(Cc1cn(Cc3ccc(C(F)(F)F)cc3)nn1)S2(=O)=O	.	.	.	.	.	/	/	/	/	/	/
Cn1c(C(=O)Nc2ccc3c(c2)OCO3)cc2sccc21	.	14	2.5	17	5.5	11	7.0	.	16	19	.
O=C(Nc1ccc2c(c1)OCO2)c1cnc(Cl)c(Cl)c1	.	6.3	1.8	21	5.6	8.1	6.5	/	/	16	.
Cc1cc([N+](=O)[O-])ccc1NC(=O)c1cc2ccccc2o1	.	.	.	.	.	/	/	/	/	/	/
COc1ccc(Cl)c(-c2cc(C(=O)Nc3ccccc3)[nH]n2)c1	.	6.5	.	18	7.0	6.7	5.2	/	/	19	.
O=C(Nc1ccc2c(c1)OCO2)Nc1ccccc1F	.	.	.	19	11	13	6.9	/	/	15	.
Cc1ccccc1C(=O)N(C)[C@H]1C[C@H]2c3[nH]c4c(-c5ccccc5)cccc4c3CCN2C[C@H]1[C@H](C)O	.	.	.	.	.	/	/	/	/	/	/
Cc1cc(C)nc(N/N=C/c2sccc2C)n1	.	.	.	.	.	/	/	/	/	/	/
Nc1nc(-c2ccc(-c3ccccc3)cc2)cs1	.	.	.	18.5	6.3	10.4	6.8	/	/	20.2	.
CCCCn1nnnc1C1(C)CCC(=O)N1CCCn1ccnc1 (stereo unspecified)	.	.	.	.	.	/	/	/	/	/	/
Cc1nn(-c2ccccc2)c(Cl)c1/C=N/Nc1ccc(Cl)c(C(=O)O)c1	8.9	9.9	1.2	23.7	7.5	15.8	7.9	.	11.5	27.2	.	SMARCA2 act conf=9.4;VP16 Luc act=13.6
Cc1ccn2cc(-c3cc4ccccc4oc3=O)nc2c1	.	11.4	1.7	24.0	12.2	12.2	4.7	.	6.9	12.2	.
